Measured values taken from PubChem BioAssay AID1508622 (National Center for Advancing Translational Sciences (NCATS), 2021).

Experiment: Confirmatory qHTS for Identification of Small Molecule Activators of Huntingtin-Antisense Promoter Activity
Details: HEK293 HTT-AS promoter firefly luciferase reporter, 24 h; series mostly up to 57.5 µM; activity change, positive = activation: at the top concentration; active = well fitted activation curve with a large enough effect; inconclusive = small, poorly fitted or top-dose-only effect; inactive = no such curve, though single readings can be large or run the other way
Procedure, shortened: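 Plated reporter HEK293 cells (24 h) received library compounds at up to 57.5 uM final or 50 uM PTC124, incubated 24 h at 37C; firefly luciferase luminescence was then recorded with Dual-Glo reagent.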

Activity change, positive = activation, inactive:
CCN(CC)c1ccc(NC(=O)COCc2cc(-c3ccc4c(c3)OCO4)on2)c(C)c1 -33.1%
CSc1cccc(NC(=O)C2CCN(S(=O)(=O)c3ccc4[nH]c5c(c4c3)CCCCC5)CC2)c1 -16.3%
CC(C)c1ccc(NC(=O)c2ccc(F)c(S(=O)(=O)N3CCCCCC3)c2)cc1 -29.2%
Cc1ccc(Cl)cc1N1CCN(C(=O)c2ccc3c(c2)N(Cc2ccc(F)cc2)CCS3)CC1 -36.5%
CCC(C(=O)NCc1ccc(OC)c(OC)c1)n1nc(C)c2c(C)n(-c3ccc(C)cc3)nc2c1=O (stereo not given) -57.8%
CN1C(=O)c2ccccc2Sc2ccc(NC(=O)NCc3ccc(Cl)cc3)cc21 -93.9%
COc1ccc(NC(=O)c2ccc(-c3nc(CSc4ccccc4)c(C)o3)cc2)c(OC)c1 -23.6%
COc1ccc(S(=O)(=O)N(CCc2ccccc2)CC(=O)Nc2cc(C)cc(C)c2)cc1OC -24.1%
COc1ccc(C(=O)NCC(c2cccnc2)N2CCc3ccccc32)cc1 (stereo not given) -45.2%
Cc1cc(N2CCC(C)CC2)nc2ccc(NC(=O)CCC(=O)N3CCN(c4cccc(C(F)(F)F)c4)CC3)cc12 -18.5%
CCn1c(=O)n(CC)c2cc(N3CCCCC3)c(NC(=O)Nc3cc(Cl)ccc3OC)cc21 -24.6%
O=C(CSc1nccn1Cc1ccc(F)cc1)Nc1nc2ccccc2s1 -21.3%
COc1cc(CNC(=O)c2ccc3nc(Cc4ccccc4)oc3c2)cc(OC)c1OC -68.9%
CCCCN(C)C(=O)C1CCC(CNS(=O)(=O)c2ccc(Cl)cc2)CC1 (stereo not given) -34.2%
CCOc1ccc(-n2ccnc2SCC(=O)Nc2ccc3c(c2)OCO3)cc1 -57.7%
